From PubChem BioAssay (EPA / NIEHS)
Records with an inconclusive call do not appear. Calls of active or inactive are those of the source. The calls were made as follows, unless noted: active = hit-call score of the fitted dose curve at least 0.9, where 1 is the maximum; inconclusive = response in the unintended direction; inactive = score below 0.9.

Legend:
[1] = read-out: ABC Transporter (ABCB11), ABCB11 (gene 8647); test: CLD_ABCB11_24hr: CellzDirect (CLD) Gene Expression Assay for ABC Transporter (ABCB11) at 24 hours (AID 2283674; active = hit-call score of the fitted dose curve at least 0.9, where 1 is the maximum; inactive = score below 0.9)
Outline: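 Primary human hepatocytes were dosed daily for two days, with 0.2% DMSO vehicle. ABCB11 mRNA induction was measured at 24 hours by quantitative nuclease protection assay with chemiluminescence. Gain of signal was fitted relative to DMSO.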

[2] = CLD_ACTIN_6hr: CellzDirect (CLD) Gene Expression Assay for Baseline Control (Actin) at 6 hours (AID 2283676);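 also: active means increased actin mRNA relative to DMSO vehicle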
Outline: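 Primary human hepatocytes dosed with fresh chemical solutions (vehicle 0.2% DMSO), harvested at 6 h. Actin mRNA quantified by quantitative nuclease protection assay with chemiluminescent read-out, as background control relative to DMSO.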

[3] = read-out: Cytochrome P450 2B6 (Homo sapiens) (UniProt P20813); test: CLD_CYP2B6_6hr: CellzDirect (CLD) Gene Expression Assay for xenobiotic metabolism (CYP2B6) at 6 hours (AID 2283677);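 also: actives raise CYP2B6 transcript above DMSO baseline so AC50 marks an inducer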
Outline: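 Primary human hepatocytes dosed with chemicals at multiple concentrations, vehicle 0.2% DMSO; CYP2B6 mRNA induction measured 6 h after dosing by quantitative nuclease protection assay with chemiluminescence, gain of signal fitted relative to DMSO.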

[4] = read-out: Cytochrome P450 2C19 (Homo sapiens) (UniProt P33261); test: CLD_CYP2C19_6hr: CellzDirect (CLD) Gene Expression Assay for xenobiotic metabolism (CYP2C19) at 6 hours (AID 2283678)
Outline: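 Primary human hepatocytes from two donor preparations were dosed daily, with 0.2% DMSO as vehicle, and harvested 6 h after dosing. CYP2C19 mRNA induction was measured by qNPA chemiluminescence and fitted as gain of signal against DMSO.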

[5] = CCTE_Padilla_ZF_144hpf_TERATOSCORE: (Legacy) CCTE's 144 Hour Post-fertilization zebrafish Assay Teratoscore, Padilla Lab (AID 2283679; active = hit-call score of the fitted dose curve at least 0.9, where 1 is the maximum; inactive = score below 0.9;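 as to AC50: zebrafish embryos with chorions exposed by immersion from 6-8 hpf to 5 dpf with daily renewal; teratogenicity score from eye scoring of death hatching and malformations at 144 hpf; higher score means more developmental defects relative to DMSO baseline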)
Outline: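 Larvae scored by eye at 144 hpf for death, hatching and malformations after a day in clean Hanks'. Before that, daily-renewed exposure at 80 uM (0.4% DMSO, 26C) from roughly 6-8 hpf through 5 dpf, 4 embryos per chemical.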

[6] = read-out: Cytochrome P450 3A4 (Homo sapiens) (UniProt P08684); test: CLD_CYP3A4_6hr: CellzDirect (CLD) Gene Expression Assay for xenobiotic metabolism (CYP3A4) at 6 hours (AID 2283680)
Outline: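 Primary human hepatocytes (two donor preparations) dosed; CYP3A4 mRNA harvested at 6 h and quantified by qNPA chemiluminescence. Gain of signal fitted against 0.2% DMSO vehicle; cytotoxicity flagged by phase-contrast morphology.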

[7] = read-out: Glyceraldehyde-3-phosphate dehydrogenase (Homo sapiens) (UniProt P04406); test: CLD_GAPDH_6hr: CellzDirect (CLD) Gene Expression Assay for Baseline Control (Glyceraldehyde 3-phosphate dehydrogenase) at 6 hours (AID 2283681);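 also: active means increased signal relative to DMSO vehicle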
Outline: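 Primary human hepatocytes from two donor preparations, dosed at multiple concentrations with 0.2% DMSO vehicle; GAPDH mRNA measured 6 h after dosing by chemiluminescent quantitative nuclease protection assay (qNPA) on denatured lysates. Serves as background control; cytotoxicity annotated by morphology.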

[8] = read-out: xenobiotic metabolism (CYP1A2), CYP1A2 (gene 1544); test: CLD_CYP1A2_24hr: CellzDirect (CLD) Gene Expression Assay for xenobiotic metabolism (CYP1A2) at 24 hours (AID 2283683)
Outline: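 Primary human hepatocytes from two donor preparations dosed daily with multiple concentrations of chemical, 0.2% DMSO vehicle. CYP1A2 mRNA at 24 h quantified by qNPA chemiluminescence; gain of signal analyzed relative to DMSO. Cytotoxicity flagged by phase-contrast morphology.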

[9] = read-out: ABC Transporter (ABCB1), ABCB1 (gene 5243); test: CLD_ABCB1_24hr: CellzDirect (CLD) Gene Expression Assay for ABC Transporter (ABCB1) at 24 hours (AID 2283684)
Outline: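 Primary human hepatocytes, two donor preparations, dosed daily with fresh solutions; vehicle 0.2% DMSO; harvested at 24 h. ABCB1 mRNA measured by quantitative nuclease protection assay (chemiluminescence); morphology-based cytotoxicity annotated.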

[10] = read-out: Broad substrate specificity ATP-binding cassette transporter ABCG2 (Homo sapiens) (UniProt Q9UNQ0); test: CLD_ABCG2_24hr: CellzDirect (CLD) Gene Expression Assay for ABC Transporter (ABCG2) at 24 hours (AID 2283685);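 as to AC50: AC50 is for induction meaning signal gain over DMSO vehicle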
Outline: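 Primary human hepatocytes were dosed daily with ToxCast chemicals at multiple concentrations (vehicle 0.2% DMSO). ABCG2 mRNA was measured at 24 h by qNPA chemiluminescence; induction was scored as gain of signal versus DMSO.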

[11] = read-out: Cytochrome P450 2B6 (Homo sapiens) (UniProt P20813); test: CLD_CYP2B6_24hr: CellzDirect (CLD) Gene Expression Assay for xenobiotic metabolism (CYP2B6) at 24 hours (AID 2283686)
Outline: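 Primary human hepatocytes dosed daily for two days with fresh solutions, harvested at 24 hours; mRNA induction quantified by qNPA chemiluminescence, gain of signal vs 0.2% DMSO vehicle. Cytotoxicity annotated from phase-contrast morphology.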

[12] = read-out: Cytochrome P450 2C19 (Homo sapiens) (UniProt P33261); test: CLD_CYP2C19_24hr: CellzDirect (CLD) Gene Expression Assay for xenobiotic metabolism (CYP2C19) at 24 hours (AID 2283687);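 also: activity means mRNA induction above DMSO vehicle baseline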
Outline: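 Primary human hepatocytes (two donor preparations) dosed daily with fresh test chemical in 0.2% DMSO vehicle; CYP2C19 mRNA induction measured at 24 h by quantitative nuclease protection assay with chemiluminescence, fitted for gain of signal versus DMSO.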

[13] = read-out: Cytochrome P450 3A4 (Homo sapiens) (UniProt P08684); test: CLD_CYP3A4_24hr: CellzDirect (CLD) Gene Expression Assay for xenobiotic metabolism (CYP3A4) at 24 hours (AID 2283689)
Outline: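 Primary human hepatocytes from two donors dosed daily with fresh compound for two days, 0.2% DMSO vehicle. CYP3A4 mRNA at 24 hr by qNPA chemiluminescence; gain-of-signal fit versus DMSO, cytotoxicity flagged by morphology.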

[14] = read-out: organic anion transporter (SLCO1B1), SLCO1B1 (gene 10599); test: CLD_SLCO1B1_24hr: CellzDirect (CLD) Gene Expression Assay for organic anion transporter (SLCO1B1) at 24 hours (AID 2283690)
Outline: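 Primary human hepatocytes (two donor preparations) dosed daily for two days with chemicals at multiple concentrations, 0.2% DMSO vehicle. SLCO1B1 mRNA at 24 h measured by qNPA chemiluminescence; induction fitted relative to DMSO.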

[15] = read-out: sulfotransferase (SULT2A), SULT2A1 (gene 6822); test: CLD_SULT2A_24hr: CellzDirect (CLD) Gene Expression Assay for sulfotransferase (SULT2A) at 24 hours (AID 2283694);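 as to AC50: potency for increased SULT2A1 mRNA level as induction over DMSO baseline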
Outline: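 Primary human hepatocytes from two donor preparations were dosed daily with fresh solutions, vehicle 0.2% DMSO. At 24 h, lysates went to quantitative nuclease protection (qNPA) with S1 digestion and chemiluminescent readout. Cytotoxicity was annotated from phase-contrast morphology.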

[16] = read-out: Glyceraldehyde-3-phosphate dehydrogenase (Homo sapiens) (UniProt P04406); test: CLD_GAPDH_24hr: CellzDirect (CLD) Gene Expression Assay for Baseline Control (Glyceraldehyde 3-phosphate dehydrogenase) at 24 hours (AID 2283692)
Outline: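 Primary human hepatocytes (two donor preparations) dosed daily for two days, 0.2% DMSO vehicle; GAPDH mRNA measured at 24 h by qNPA chemiluminescence as a background control, gain-of-signal fitted against DMSO.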

[17] = read-out: ABC Transporter (ABCB1), ABCB1 (gene 5243); test: CLD_ABCB1_48hr: CellzDirect (CLD) Gene Expression Assay for ABC Transporter (ABCB1) at 48 hours (AID 2283695)
Outline: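 Primary human hepatocytes from two donor preparations dosed daily on two consecutive days with 0.2% DMSO vehicle. Harvest at 48 h. ABCB1 mRNA quantified by qNPA with chemiluminescence and fitted for gain of signal versus DMSO.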

[18] = read-out: ABC Transporter (ABCB11), ABCB11 (gene 8647); test: CLD_ABCB11_6hr: CellzDirect (CLD) Gene Expression Assay for ABC Transporter (ABCB11) at 6 hours (AID 2283675);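 also: hits raise ABCB11 mRNA level so AC50 marks induction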
Outline: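 Human primary hepatocytes (two donor preparations) given fresh chemical daily at multiple concentrations, vehicle 0.2% DMSO. ABCB11 mRNA induction measured 6 h after dosing by qNPA chemiluminescence versus DMSO; cytotoxicity annotated from morphology.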

[19] = read-out: alkyl and aryl transferase (GSTA2), GSTA2 (gene 2939); test: CLD_GSTA2_24hr: CellzDirect (CLD) Gene Expression Assay for alkyl and aryl transferase (GSTA2) at 24 hours (AID 2283693)
Outline: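 Primary human hepatocytes (two donor preparations) dosed daily for two days with chemicals at multiple concentrations (vehicle 0.2% DMSO); GSTA2 mRNA at 24 h measured by qNPA chemiluminescence, gain-of-signal versus DMSO.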

Measured: AC50

Chain of Cytochrome P450 3A4 (Homo sapiens) (P08684 whole entry, looked up): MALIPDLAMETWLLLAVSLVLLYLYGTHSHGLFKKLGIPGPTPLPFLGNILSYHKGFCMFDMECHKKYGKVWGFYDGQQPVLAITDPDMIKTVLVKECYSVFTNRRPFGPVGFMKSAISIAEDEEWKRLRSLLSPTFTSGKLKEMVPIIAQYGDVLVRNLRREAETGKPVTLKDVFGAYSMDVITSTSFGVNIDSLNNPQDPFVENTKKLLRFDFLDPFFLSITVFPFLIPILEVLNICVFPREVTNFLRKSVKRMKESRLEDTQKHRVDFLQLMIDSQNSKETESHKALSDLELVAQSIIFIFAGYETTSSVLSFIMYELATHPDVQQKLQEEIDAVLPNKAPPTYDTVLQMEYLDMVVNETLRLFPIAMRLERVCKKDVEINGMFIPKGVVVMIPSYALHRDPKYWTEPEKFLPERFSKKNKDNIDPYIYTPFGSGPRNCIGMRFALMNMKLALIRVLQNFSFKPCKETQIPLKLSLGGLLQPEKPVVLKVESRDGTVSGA
Chain of Cytochrome P450 2C19 (Homo sapiens) (P33261 whole entry, looked up): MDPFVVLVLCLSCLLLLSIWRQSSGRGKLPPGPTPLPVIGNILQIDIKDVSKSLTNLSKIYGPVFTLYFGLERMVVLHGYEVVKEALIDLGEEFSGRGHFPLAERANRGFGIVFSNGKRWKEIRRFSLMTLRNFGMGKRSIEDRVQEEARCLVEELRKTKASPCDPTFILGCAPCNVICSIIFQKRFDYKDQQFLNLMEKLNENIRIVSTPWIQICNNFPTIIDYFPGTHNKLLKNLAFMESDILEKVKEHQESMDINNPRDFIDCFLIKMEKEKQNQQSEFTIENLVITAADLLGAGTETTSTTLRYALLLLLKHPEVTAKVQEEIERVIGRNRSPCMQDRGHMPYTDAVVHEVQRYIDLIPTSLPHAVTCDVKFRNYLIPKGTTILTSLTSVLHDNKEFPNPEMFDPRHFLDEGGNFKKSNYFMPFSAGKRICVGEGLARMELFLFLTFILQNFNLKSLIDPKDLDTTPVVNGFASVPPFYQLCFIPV
Chain of Glyceraldehyde-3-phosphate dehydrogenase (Homo sapiens) (P04406 whole entry, looked up): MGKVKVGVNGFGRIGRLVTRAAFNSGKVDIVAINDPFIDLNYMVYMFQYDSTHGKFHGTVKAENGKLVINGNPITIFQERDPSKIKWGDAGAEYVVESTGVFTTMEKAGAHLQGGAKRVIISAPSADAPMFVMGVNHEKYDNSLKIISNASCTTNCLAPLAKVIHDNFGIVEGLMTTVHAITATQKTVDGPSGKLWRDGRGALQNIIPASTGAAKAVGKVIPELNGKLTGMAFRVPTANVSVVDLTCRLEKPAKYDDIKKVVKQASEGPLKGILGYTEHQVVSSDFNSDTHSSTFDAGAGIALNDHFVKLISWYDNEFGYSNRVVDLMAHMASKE
Chain of Broad substrate specificity ATP-binding cassette transporter ABCG2 (Homo sapiens) (Q9UNQ0 whole entry, looked up): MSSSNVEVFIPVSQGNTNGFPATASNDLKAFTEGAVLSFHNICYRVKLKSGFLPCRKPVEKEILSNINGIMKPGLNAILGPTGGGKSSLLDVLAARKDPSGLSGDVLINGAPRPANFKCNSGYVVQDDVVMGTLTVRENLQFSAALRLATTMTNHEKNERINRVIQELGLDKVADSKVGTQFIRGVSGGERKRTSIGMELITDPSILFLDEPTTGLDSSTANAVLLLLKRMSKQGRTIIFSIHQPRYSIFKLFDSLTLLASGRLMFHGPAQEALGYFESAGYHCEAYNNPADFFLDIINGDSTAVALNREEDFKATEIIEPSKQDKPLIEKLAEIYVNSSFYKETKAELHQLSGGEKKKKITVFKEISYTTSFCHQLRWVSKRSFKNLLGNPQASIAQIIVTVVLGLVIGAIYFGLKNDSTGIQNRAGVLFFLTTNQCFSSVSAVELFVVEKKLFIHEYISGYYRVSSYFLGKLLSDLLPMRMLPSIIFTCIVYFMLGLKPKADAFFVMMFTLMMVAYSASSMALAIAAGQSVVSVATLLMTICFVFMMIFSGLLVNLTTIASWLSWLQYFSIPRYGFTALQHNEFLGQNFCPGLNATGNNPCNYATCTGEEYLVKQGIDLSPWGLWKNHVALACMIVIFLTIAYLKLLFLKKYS

CCOP(=O)(SC(C)CC)N1CCSC1=O (centres undefined)
inactive: [1] | [2] | [4] | [5] | [7] | [8] | [9] | [10] | [12] | [14] | [15]
active: [3] 3.89 µM | [6] 8.82 µM | [11] 3.26 µM | [13] 13.4 µM

CN(C)[C@@H]1C(=O)C(C(N)=O)=C(O)[C@@]2(O)C(=O)C3=C(O)c4c(O)cccc4[C@@](C)(O)[C@H]3[C@H](O)[C@@H]12
inactive: [1] | [2] | [3] | [4] | [5] | [8] | [11] | [12] | [13] | [14] | [16] | [15]

Cc1nn(-c2cc(NS(C)(=O)=O)c(Cl)cc2Cl)c(=O)n1C(F)F
inactive: [1] | [2] | [7] | [8] | [9] | [10] | [12] | [14] | [15] | [17]
active: [3] 4.25 µM | [5] 56.9 µM | [11] 4.18 µM | [13] 0.376 µM

C#CCC1=C(C)C(OC(=O)C2C(C=C(C)C)C2(C)C)CC1=O (centres undefined)
inactive: [18] | [2] | [7] | [9] | [10] | [14] | [16] | [15]
active: [3] 1.08 µM | [5] 2.76 µM | [6] 2.84 µM | [8] 20 µM | [11] 4.23 µM | [13] 4.64 µM

S=C1NCCN1
inactive: [1] | [18] | [2] | [3] | [5] | [7] | [9] | [10] | [11] | [12] | [14] | [16] | [17]

CCOP(=O)(OCC)Oc1cc(C)nc(C(C)C)n1
inactive: [1] | [2] | [4] | [7] | [10] | [13] | [14] | [16] | [15]
active: [3] 20 µM | [5] 38.2 µM | [8] 30.7 µM | [11] 20 µM

C#CC(C)(C)NC(=O)c1cc(Cl)cc(Cl)c1
inactive: [1] | [2] | [5] | [8] | [9] | [10] | [11] | [13] | [15]
active: [3] 4.15 µM

C=C(C)[C@H]1Cc2c(ccc3c2O[C@@H]2COc4cc(OC)c(OC)cc4[C@@H]2C3=O)O1
active: [5] 0.000155 µM | [10] 6.65 µM | [15] 3.88 µM
inactive: [1] | [2] | [7] | [9] | [12] | [13] | [14]

CNC(=O)ON=C(C)SC
inactive: [1] | [2] | [3] | [4] | [7] | [8] | [9] | [10] | [11] | [12] | [13] | [14] | [16]
active: [5] 73.3 µM

CC[C@H](C)[C@H]1O[C@]2(C=C[C@@H]1C)C[C@@H]1C[C@@H](C/C=C(\C)[C@@H](O[C@H]3C[C@H](OC)[C@@H](O[C@H]4C[C@H](OC)[C@@H](NC)[C@H](C)O4)[C@H](C)O3)[C@@H](C)/C=C/C=C3\CO[C@@H]4[C@H](O)C(C)=C[C@@H](C(=O)O1)[C@]34O)O2
active: [1] 205 nM | [4] 32.6 µM | [5] 3.41 µM | [15] 0.336 µM
inactive: [2] | [8] | [9] | [10] | [11] | [12] | [13] | [16]

CCCSP(=O)(OCC)SCCC
inactive: [1] | [5] | [7] | [9] | [10] | [12] | [13] | [19] | [15]
active: [3] 0.374 µM | [8] 4.21 µM | [11] 2.84 µM

O=C(O)c1cc(Oc2ccc(C(F)(F)F)cc2Cl)ccc1[N+](=O)[O-]
inactive: [1] | [2] | [3] | [4] | [5] | [8] | [9] | [11] | [12] | [13] | [14] | [16] | [15]

COc1cc(OC)nc(Sc2cccc(Cl)c2C(=O)O)n1
active: [13] 20 µM
inactive: [1] | [18] | [2] | [3] | [4] | [5] | [7] | [9] | [10] | [11] | [12] | [14] | [16] | [15] | [17]

CC(C)=CC1C(C(=O)OCN2C(=O)C3=C(CCCC3)C2=O)C1(C)C (centres undefined)
inactive: [1] | [2] | [7] | [8] | [10] | [12] | [14] | [16] | [15]
active: [3] 5.94 µM | [5] 12.3 µM | [11] 7.4 µM | [13] 4.28 µM

CCc1cccc(CC)c1N(COC)C(=O)CCl
active: [3] 2.58 µM | [5] 35.4 µM | [11] 2.69 µM | [13] 15.7 µM
inactive: [1] | [7] | [8] | [9] | [10] | [14] | [16] | [15] | [17]
